# A selection: hits, their analogues and other compounds. The true share with any hit is near 8%.
# TSHR antag – antagonists of human thyroid stimulating hormone receptor; P16473; TSHR-expressing cells, TSH-stimulated cAMP HTRF, 2 h; hits give low values; activity change, negative = inhibition, % at 11.5 µM; 330,000 compounds, 0.2% hits;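 active means activity change below a set negative limit, meaning inhibition stronger than a set level, cut at about -70% in these data; inconclusive means activity change between two set negative limits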
# Target sequence (P16473 whole entry, looked up): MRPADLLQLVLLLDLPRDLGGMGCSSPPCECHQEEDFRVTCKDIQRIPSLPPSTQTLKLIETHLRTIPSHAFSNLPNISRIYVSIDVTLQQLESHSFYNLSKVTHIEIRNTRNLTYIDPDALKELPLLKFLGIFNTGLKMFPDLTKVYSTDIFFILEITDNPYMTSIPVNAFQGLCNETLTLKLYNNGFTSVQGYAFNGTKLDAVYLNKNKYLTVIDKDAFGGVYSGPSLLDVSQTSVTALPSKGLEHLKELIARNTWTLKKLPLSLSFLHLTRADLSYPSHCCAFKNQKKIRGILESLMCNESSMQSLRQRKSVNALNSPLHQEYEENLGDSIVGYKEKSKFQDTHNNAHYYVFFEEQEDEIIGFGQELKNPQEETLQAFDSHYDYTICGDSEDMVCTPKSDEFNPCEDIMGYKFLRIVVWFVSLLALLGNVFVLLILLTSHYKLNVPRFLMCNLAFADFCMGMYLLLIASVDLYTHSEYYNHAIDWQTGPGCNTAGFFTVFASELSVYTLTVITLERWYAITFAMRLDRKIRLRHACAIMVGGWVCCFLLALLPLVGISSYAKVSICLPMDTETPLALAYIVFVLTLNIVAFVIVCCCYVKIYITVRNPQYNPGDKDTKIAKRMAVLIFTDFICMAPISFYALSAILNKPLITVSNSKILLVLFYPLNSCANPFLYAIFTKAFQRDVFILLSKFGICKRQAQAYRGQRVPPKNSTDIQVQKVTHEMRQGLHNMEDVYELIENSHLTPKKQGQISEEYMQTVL
#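 Read-out is FRET at 665 nm (cryptate excitation 337 nm) from a cryptate-tagged anti-cAMP antibody, competed by cell cAMP against cAMP-d2. Compounds are tested on freshly harvested TSHR cells challenged with 4nM TSH (EC80) for 2 hours at 37 deg C.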
# Gal4-VP16 FLuc – inhibits Gal4-VP16 luciferase reporter, ROR gamma counter-screen; Drosophila S2 Gal4-VP16 UAS-luciferase, luminescence, 20 h; Potency, µM (titrated, usually from 53.6 µM), without a hit: at the top dose activity, negative = inhibition, actives largely listed as inhibitors; 310,000 compounds, 3.5% hits;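 further: Gal4-VP16 expression switched on by copper sulfate through the metallothionein promoter; potency means the concentration at half of the fitted maximal effect; nearly all actives have a fitted effect of over 50% in size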
# ELG1 repair inh – inhibitors of ELG1-dependent DNA repair in HEK293T cells | Potency, µM (doses to about 46.1 µM), without a hit: at the top dose activity change, negative = inhibition, hits mostly inhibitors | HEK293T ELG1-luciferase reporter, luminescence, 16 h; DNA damage induced by 5-fluorouridine | 330,000 compounds, 2.3% hits; further: potency means the concentration at half of the fitted maximal effect; nearly all actives have a fitted effect of over 55% in size
#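 HEK293T cells expressing luciferase-tagged ELG1 (2,000/well) received 5-Fluorouridine plus compound or DMSO for 16 hr at 37 °C. Luciferase was read by ONE-Glo luminescence after 30 min at room temperature.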
# RORg inh – inhibitors of mouse ROR gamma transcriptional activity. 310,000 compounds, 5.4% hits. P51450. AID 2551. Potency, µM (top dose mostly 53.6 µM), without a hit: top-dose activity change, negative = inhibition, actives largely listed as inhibitors. Drosophila S2 Gal4-RORgamma UAS-luciferase reporter, 20 h; further: potency means the concentration at half of the fitted maximal effect; nearly all actives have a fitted effect of over 60% in size
#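 Drosophila Schneider cells stably carrying a metallothionein-driven Gal4 DBD–ROR gamma fusion and a UAS-Photinus luciferase reporter were exposed to compound for 1 hr, then induced with copper sulfate (700 uM final) for 20 hr at ambient temperature before luminescence reading.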
# FBPA coupling cs – counter-screen for Giardia aldolase inhibitors: coupling enzyme system; activity change, negative = inhibition, % at 58.2 µM, hits read low; 290,000 compounds, 0.67% hits; AID 2472; coupling enzyme system counterscreen, AmpLite Red fluorescence; in the data active means activity change below about -30%
#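 First, compound is pin-transferred into glyceraldehyde-3-phosphate coupling-enzyme reagent at 57.5 uM final and held 10 min at RT. Next, substrate, coupling system and AmpLite Red are added. After 20 min RT, fluorescence (525/598 nm) is read.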
# Numbers without * were called inactive; ? = inconclusive; . = not tested or not shown; [ ] = another dose, or the depositor's remark. Unless noted, the call rests on the fitted dose curve; in most records, active means well fitted curve in the direction sought with a large enough effect; inconclusive means small, poorly fitted or top-dose-only effect, or another doubt; inactive means no such curve, though single readings can be large; an effect the other way counts as inactive or inconclusive. On the % scale 0 is the no-effect control and ±100 the full control effect.
SMILES,TSHR antag,Gal4-VP16 FLuc,ELG1 repair inh,RORg inh,FBPA coupling cs
COc1cc(C2NC(=S)NC3=C2CCc2ccccc23)cc(OC)c1OC (stereo not given),-2.6,10µM*,1.8%,5.62µM*,-1.0
Cc1nnc(N/N=C\c2ccc(-c3ccccc3[N+](=O)[O-])o2)n1N,20.5,?,?,?,-65.2*
CC(C)[C@@H](OCc1ccccc1)[C@H](C)/C=N\OC[C@@H](O)[C@@H]1O[C@@H]2OC(C)(C)O[C@@H]2[C@H]1O,.,-6.2%[10 µM],.,-2.0%[10 µM],-0.7
COc1ccccc1C(=O)OCC(=O)NC(C)CCc1ccccc1 (stereo not given),-0.2,2.5%,13.0%,30.6%,0.1
COc1cccc(CNC(=O)[C@H](C)NC(=O)C2CCN(S(=O)(=O)c3ccccc3)CC2)c1,-0.8,1.2%,0.8%,-11.9%,-2.8
COc1ccc(-n2c(-c3ccccc3)nc(=S)c3c2CCCC3)cc1,0.1,?,6.7%,14.1µM*,5.6
CS/C(N)=N/N=C/c1cc(C)ccc1O,3.8,5.01µM*,?,0.316µM*,-1.0
CCN(CC)S(=O)(=O)c1ccc(C)c(NC(=S)N2CCN(Cc3ccc4c(c3)OCO4)CC2)c1,2.4,22.4µM*,?,11.2µM*,-2.0
N=c1c(-c2nc3ccccc3[nH]2)cc(C(=O)c2ccco2)nn1-c1ccccc1,6.9,5.01µM*,16.4µM*,2.82µM*,-3.9
CCOc1ccc(C(=O)Nc2nc3ccccc3[nH]2)cc1OCC,-5.9,15.8µM*,?,1.41µM*,-2.4
CC[C@H](C)Cc1cn([C@@H](CCCN=C(N)N)C(=O)NCCCCCCCCCCC(=O)N2CCNCC2)nn1,7.0,.,14.6%,.,.
COc1ccc(NC(=O)C(=O)Nc2cccc3cccnc23)c(OC)c1,-8.0,2.51µM*,-13.0%,1.41µM*,0.1
Cc1ccc(Nc2nc(-c3ccccc3)cs2)nc1,-43.9,?,?,?,-0.9
O=C(CCC(=O)Nc1ccc(Br)cc1)N/N=C/c1cc([N+](=O)[O-])ccc1O,5.2,-23.0%,9.2µM*,-33.7%,4.1
COc1cc(OC)cc(-n2nc(C(=O)N3CC(C)CC(C)C3)c3ccccc3c2=O)c1 (stereo not given),15.4,5.9%,20.6µM*,?,-0.6
Cc1ccc(S(=O)(=O)n2nc(C)cc2C)cc1,2.1,5.7%,-0.4%,-4.8%,-4.8
N[C@](CC1c2ccccc2Oc2ccccc21)(C(=O)O)[C@@H]1C[C@@H]1C(=O)O,.,3.7%,.,17.1%,3.1
Clc1ccc(-c2csc3ncnc(NCCN4CCOCC4)c23)cc1,-12.6,-10.0%,18.4µM*,-1.3%,3.9
COc1ccccc1CNC(=O)COC(=O)c1c(C)nn(-c2ccccc2)c1Cl,-6.3,4.3%,?,17.7%,.
Cn1c(=O)c2c(nc(N3CCCCC3)n2CC(O)COc2ccccc2)n(C)c1=O (stereo not given),38.2,-8.1%,-2.0%,34.9%,1.9
CCc1cccc(NC(=S)Nc2ccc(CN3CCOCC3)cc2)c1,-32.5,20µM*,5.4%,11.2µM*,1.1
O=C(/C=C/c1ccc(S(=O)(=O)N2CCOCC2)cc1)Nc1cc(F)ccc1F,-8.6,.,?,.,.
O=C(COC(=O)c1ccc[nH]c1=O)Nc1ccc(N2CCCCC2)cc1,.,.,-22.9%,.,.
COc1ccccc1NC(=O)COc1ccccc1,2.3,-4.8%,?,-6.3%,0.1
Cc1cccc(NC(=O)CCC(=O)N/N=C/c2ccncc2)c1,0.6,?,15.8%,21.8%,1.6
SMILES,TSHR antag,Gal4-VP16 FLuc,ELG1 repair inh,RORg inh,FBPA coupling cs
CC(C)CC(=O)NC(=S)Nc1ccc(N2CCOCC2)cc1,-4.3,?,?,28.2µM*,1.3
S=C(NCCc1ccc(Cl)cc1)Nc1ccc(Cl)cc1Cl,-34.8,4.47µM*,-12.5%,5.62µM*,0.9
CN(NS(=O)(=O)c1ccc(Cl)cc1)c1nc(C(F)(F)F)nc2ccccc12,-22.5,?,23.1µM*,?,8.1
CC(=O)Nc1ccc(-c2csc(Nc3ccccn3)n2)cc1,-1.2,-4.4%,?,21.4%,-0.9
CO[C@@H]1C[C@H](O[C@H]2[C@@H](C)[C@H](O[C@@H]3O[C@@H](C)C[C@@H](N(C)C)[C@@H]3OC(C)=O)[C@H](C)C[C@]3(CO3)C(=O)[C@H](C)[C@H](OC(C)=O)[C@H](C)[C@H](C)OC(=O)[C@@H]2C)O[C@H](C)[C@@H]1OC(C)=O,.,-0.9%[17 µM],.,13.6%[2.98 µM],-0.7
CC1=NN(C(=O)COc2ccc(C)c(C)c2)C(O)(c2ccccc2)C1 (stereo not given),3.7,11.2µM*,2.6%,10µM*,-1.4
C/C(=N\NC(=O)C(N)=O)c1cccc(C(F)(F)F)c1,5.0,-20.3%,16.0%,1.6%,-1.2
C/C(=N\NC(=O)c1csc(C)c1C)c1ccc(Cl)s1,30.2,-2.8%,?,-6.9%,-4.5
CNC(=O)N(O)C1N(/N=C/c2ccc(SC)cc2)C(=S)SC1(C)C (stereo not given),4.0,-12.4%,0.2%,-14.1%,1.1
COc1ccccc1C/C(N)=N/OC(=O)c1cccs1,-2.0,4.2%[10 µM],-0.9%,-2.6%,-1.1
O=[N+]([O-])c1cc2oc3c(c2c(C=NCc2ccncc2)c1O)CCCC3,-37.6,?,6.7%,12.6µM*,-32.1*
Cc1ccc(-n2c(CSc3nc(C)cc(C)n3)n[nH]c2=S)cc1,0.5,-13.3%,-4.1%,14.1µM*,8.7
Cc1ccc(C(=O)NC(=S)NNC(=O)c2ccccc2)cc1,-1.1,20µM*,-9.4%,?,1.0
CNC(=S)Nc1cc(C(F)(F)F)ccc1Cl,-7.7,2.1%,-13.2%,-21.4%,0.5
O=C(Nc1ncc(Cc2cccc(Cl)c2)s1)C1=NCCN1,-19.1,5.01µM*,18.6%,2.51µM*,.
Cc1cccc(NC(=S)N2CCN(Cc3ccc4c(c3)OCO4)CC2)c1C,-2.7,-3.7%[0.365 µM],5.1%,-109.1%,1.3
COc1cc(C(=O)Nc2nc(C)c(Cc3ccc4c(c3)OCO4)s2)cc(OC)c1OC,-21.7,?,?,7.94µM*,-10.3
COc1ccc2cc3c(N)nn(C(=O)C4CCC(C(C)(C)C)CC4)c3nc2c1 (stereo not given),3.4,?,1.84µM*,?,0.6
Cc1ccc(S(=O)(=O)/N=C2\C=C(Nc3cccc(C(=O)O)c3)C(=O)c3ccccc32)c(C)c1,?,?,?,?,-42.6*
O=C(CNc1ccccc1)N/N=C/c1cn(-c2ccccc2)nc1-c1ccccc1,3.6,1µM*,-24.8%,-3.9%[10 µM],0.1
COC(=O)C1=C(C(=O)OC)[C@@H]2N(Cc3ccccc3)c3ccccc3[C@@]23C[C@@H](C(=O)OC)N(S(=O)(=O)c2c(C)noc2C)C3=N1,.,.,.,.,3.6
Cn1ncc2cc(NC(=S)NC(=O)c3ccccc3)ccc21,-2.8,?,?,10µM*,-0.1
CCn1c(CC(=O)Nc2ccc(OC)cc2)nnc1SCC(=O)N1CCOCC1,6.7,-7.3%,18.6%,-17.1%,-0.3

# Compound activity deposited in PubChem by National Center for Advancing Translational Sciences (NCATS).
